Type in all cases: functional
Test [1] deals with Plasmodium falciparum. Nature of the test: GSK_TCMDC: Inhibition of Plasmodium falciparum 3D7 in whole red blood cells, using parasite LDH activity as an index of growth. Test compounds present at 2uM.
In test [2] the test system is Plasmodium falciparum. In words: GSK_TCMDC: Inhibition of Plasmodium falciparum Dd2 in whole red blood cells, using parasite LDH activity as an index of growth. Test compounds present at 2uM.
Test [3] concerns HepG2. Nature of the test: GSK_TCMDC: Percent inhibition of human HepG2 cell line. Test compounds present at 10uM.

By Inhibition is commonly meant the relative decrease from the control value, in per cent. Higher therefore signals a strong effect. As to `COc1cc(COc2c(C)nc(N)nc2N)cc(OC)c1OC.Cl`, the Inhibition turned out to be 100% in test [1], 0% in test [2] and 7% in test [3].

Consider `Cc1cccc2nc(-c3cccc(-c4cccc(CNCCc5ccncc5)c4)c3)[nH]c12.O=C(O)C(F)(F)F`, for which the Inhibition in test [1] was determined as 100%; in test [2], 99%; in test [3], 20%.

With `COc1ccc2ncc(F)c(CCN3CCC(NCc4cc5c(cn4)OCCS5)CC3)c2c1.Cl`, the Inhibition in test [1] is listed as 89%; in test [2], 40%; in test [3] it was 4%.

Regarding `CCCCOC(=O)c1ccc(Nc2cc(C)nc3ccc(OC)cc23)cc1`, the Inhibition stood at 100% in test [1], 96% in test [2] and 4% in test [3].

On to `CN(C)c1c(CNCCCCCCNCc2ccc3ccccc3c2N(C)C)ccc2ccccc12.CS(=O)(=O)O`, for which the Inhibition came out at 100% in test [1], 51% in test [2] and 100% in test [3].

Consider `COc1ccc(Nc2nccc(-c3ccc4ccnc(NCCCCN)c4c3)n2)cc1`, for which the figures for the Inhibition in test [1], in test [2] and in test [3] were 95%, 47% and 15%, respectively.

As for `CN1CCN(Cc2ccc(-c3ccc4c(Nc5ccc(F)cc5Cl)ccnc4c3)o2)CC1`, the Inhibition is given as 100% in test [1], 100% in test [2] and 8% in test [3].

Take `Clc1ccc(C=NN=c2cc[nH]c3ccccc23)cc1`: the figures for the Inhibition in test [1], in test [2] and in test [3] were 100%, 97% and 5%, respectively.

As for `CCOC(=O)CNCC(=O)c1ccc(OCc2ccccc2)cc1.Cl`, the Inhibition in test [1] is 95%; in test [2] it was 43%; in test [3], 4%.

On to `COc1ccc(CN2CCC(CNCC(c3ccccc3)c3ccccc3)CC2)cc1.O=C(O)C(F)(F)F`, for which the results for the Inhibition in test [1], in test [2] and in test [3] were 100%, 95% and 84%, respectively.

For the compound `CCN(CC)CCn1c2ccccc2c2ccc(C(=O)Nc3ccc4sc(C)nc4c3)cc21.Cl`, the values for the Inhibition in test [1], in test [2] and in test [3] were 84%, 26% and 97%, respectively.

Take `Cc1cc(N(C)C)nc(Nc2ccc(NC(=O)c3ccc(Br)o3)cc2)n1`: the Inhibition was found to be 100% in test [1], 57% in test [2] and 1% in test [3].

In the case of `CN1CCC(N(Cc2ccc(-c3ccc(C(F)(F)F)cc3)nc2)C(=O)Cn2c(CCc3cccc(F)c3F)cc(=O)c3ccccc32)CC1.O=C(O)C(O)C(O)C(=O)O`, the figures for the Inhibition in test [1], in test [2] and in test [3] were 91%, 85% and 60%, respectively.

Regarding `Cc1cccc2nc(-c3ccc(-c4ccc(CNCc5ccc(S(C)(=O)=O)cc5)cc4)cc3)[nH]c12.O=C(O)C(F)(F)F`, the Inhibition in test [1] is 93%; in test [2], 38%; in test [3] it was 19%.

In the case of `COc1c(C2CCN(CCCCNC(=O)c3ccc(-c4ccc(Cl)cc4)cn3)CC2)ccc2c1CCCC2`, the Inhibition in test [1] is on record as 93%; in test [2] it was 14%; in test [3], 100%.

With `O=C(Cc1ccsc1)NCC(c1ccccc1Cl)c1c[nH]c2ccccc12` (configuration not stated), the Inhibition in test [1] stood at 86%; in test [2], 71%; in test [3], 0%.

Regarding `CSc1nc2nc(C)c(Cc3cccc(C(F)(F)F)c3)c(C)n2n1`, the Inhibition in test [1] turned out to be 98%; in test [2], 95%; in test [3], 4%.

Take `CS(=O)(=O)Cc1ccc(Nc2nccc(-c3c(-c4cccc(C(=O)Nc5c(F)cccc5F)c4)nn4ccccc34)n2)cc1`: the values for the Inhibition in test [1], in test [2] and in test [3] were 96%, 92% and 85%, respectively.

On to `O=C(Nc1ccc(C(F)(F)F)cc1)c1cc(Br)cnc1NCCCn1ccnc1`, for which the results for the Inhibition in test [1], in test [2] and in test [3] were 99%, 98% and 32%, respectively.

On to `CN1CCN(c2ccnc3ccc(NC(=O)Cc4ccc(OCc5ccccc5)cc4)cc23)CC1`, for which the Inhibition is reported as 100% in test [1], 89% in test [2] and 6% in test [3].

For `NC1=NC(c2ccccc2)(c2ccccc2)C(=O)N1CCCCc1ccccn1`, the values for the Inhibition in test [1], in test [2] and in test [3] were 94%, 56% and 10%, respectively.

On to `Cc1cc2ncc(C(N)=O)c(Nc3ccc(N4CCOCC4)cc3)c2cc1S(C)(=O)=O.Cl`, for which the Inhibition in test [1] is 100%; in test [2] it was 96%; in test [3], 0%.

As for `Fc1cccc(Nc2nc(NCc3ccc(Cl)c(Cl)c3)nc(Nc3cccc(F)c3)n2)c1`, the Inhibition turned out to be 99% in test [1], 7% in test [2] and 0% in test [3].

Consider `C=CC[C@H](C[C@H](O)[C@H](Cc1ccccc1)NC(=O)c1nn(-c2ccccc2)nc1C)C(=O)NC1CCCCC1`, for which the values for the Inhibition in test [1], in test [2] and in test [3] were 94%, 3% and 6%, respectively.

Consider `CCCCCCCCc1c(C)nc(C)c(I)c1O`, for which the values for the Inhibition in test [1], in test [2] and in test [3] were 91%, 77% and 5%, respectively.

`CCCCC1(NC(=O)[C@@H](Nc2ccc(C#N)c3ccccc23)C2CCCCC2)CCCCC1.O=C(O)C(F)(F)F`: the figures for the Inhibition in test [1], in test [2] and in test [3] were 91%, 84% and 8%, respectively.

In the case of `CCC(C)(C)c1ccc2nc(N)nc(N)c2c1C`, the figures for the Inhibition in test [1], in test [2] and in test [3] were 91%, 82% and 62%, respectively.

Take `Fc1ccc(-c2csc3ncnc(Cl)c23)cc1`: the Inhibition in test [1] worked out at 94%; in test [2] it was 95%; in test [3] it was 3%.

Consider `Cc1ccc(Nc2nc3cc(N(C)c4ccnc(Nc5cccc(CS(C)(=O)=O)c5)n4)ccc3o2)cc1.O=C(O)C(F)(F)F`, for which the Inhibition in test [1] was 90%; in test [2], 16%; in test [3], 0%.

(Values after ChEMBL document CHEMBL1157539, “Thousands of chemical starting points for antimalarial lead identification” (Nature, 2010).)
